KB-3-1 tox = qHTS assay for MDR1-selective chemotherapeutics: Primary screen using the parental adenocarcinoma cell KB-3-1; Potency, µM (doses to about 46.1 µM), usual class: cytotoxic; actives 1.4% (n = 400,000); KB-3-1 viability, CellTiter-Glo ATP luminescence, 72 h; further: on the % scale 0 is the no-effect control and ±100 the full control effect; nearly all actives have a fitted effect of over 60% in size
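Parental KB-3-1 adenocarcinoma cells in phenol-red-free DMEM with 10% FBS were pin-treated with compounds at several concentrations, incubated 72 h at 37 °C, and viability read by CellTiter-Glo luminescence; concentration-effect curves were fitted after normalization.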
TSG101-PTAP inh = qHTS Assay for Iinhibitors of HIV-1 Budding by Blocking the Interaction of PTAP/TSG101. Tumor susceptibility gene 101 protein (Homo sapiens), Q99816. Fluorescence polarization, FITC-PTAP peptide / Tsg101 binding. Potency, µM (top dose mostly 115 µM), for inactives: top-dose activity change, negative = inhibition, usual class: inhibitors. 340,000 tested, under 10 active; active means well fitted inhibition curve with a large enough effect in the main read-out, with a control signal flat, not every such curve was filed as active; inconclusive means small, poorly fitted or top-dose-only effect, or effect the other way, or a change in a side signal; inactive means no such curve, though single readings can be large or run the other way; further: % of control where 0% means no effect
Target sequence (Q99816 whole entry, looked up): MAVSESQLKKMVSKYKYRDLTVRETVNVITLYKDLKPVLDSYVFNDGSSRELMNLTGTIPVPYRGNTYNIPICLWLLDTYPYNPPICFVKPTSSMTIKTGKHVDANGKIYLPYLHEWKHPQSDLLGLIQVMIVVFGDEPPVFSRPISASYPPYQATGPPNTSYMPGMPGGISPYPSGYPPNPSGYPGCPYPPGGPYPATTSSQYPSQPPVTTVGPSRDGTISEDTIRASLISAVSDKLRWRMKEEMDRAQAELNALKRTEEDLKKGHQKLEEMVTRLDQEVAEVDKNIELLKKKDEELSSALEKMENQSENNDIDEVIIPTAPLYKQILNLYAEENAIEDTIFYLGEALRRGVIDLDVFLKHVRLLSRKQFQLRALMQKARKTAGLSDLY
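Steps: Tsg101 binding domain dispensed (10 uM final), compounds pinned in DMSO, FITC-labeled PTAP-motif peptide added (50 nM final); after 20 min binding at room temperature, polarization measured.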
KB-V1 cytotox = qHTS assay for MDR1-selective chemotherapeutics: Primary screen using the drug-selected MDR subline cells KB-V1; KB-V1 MDR cells viability, CellTiter-Glo, 72 h; Potency, µM (titrated, usually from 46.1 µM), hits mostly cytotoxic; actives 3.4% (n = 400,000); AID 1347076, 2019; further: on the % scale 0 is the no-effect control and ±100 the full control effect; nearly all actives have a fitted effect of over 60% in size
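Cells of the MDR subline KB-V1 are plated, dosed with compound at multiple concentrations, and incubated 72 h at 37 degrees C; CellTiter-Glo is then added and luminescence read after 10 min.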
PINK1 modulator = A Quantitative High throughput Screen to Identify Chemical Modulators of PINK1 Expression; AID 624263, 2012; actives 0.2% (n = 410,000); PINK1 immunofluorescence, high-content cytometry, 24 h; Potency, µM (series often up to 76.6 µM), for inactives: top-dose activation (PINK1 increase), hits mostly activators; active means well fitted activation curve with a large enough effect; inconclusive means small, poorly fitted or top-dose-only effect; cell line not stated here; further: % of control where 0% means no effect; nearly all actives have a fitted effect of over 65% in size
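Stable cell line, 250 cells/well, 12 h attachment; compounds pinned at 5 concentrations, 24 h; CCCP control. Fixed with nuclear dye, primary antibodies 12 h at 10 degrees C, secondary plus cell stain; laser-scanning cytometer read.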
MCF10A rerep = A quantitative high throughput screen for small molecules that induce DNA re-replication in MCF 10a normal breast cells. actives 2.9% (n = 350,000). Potency, µM (series often up to 46.1 µM), for the others: top-dose activity, positive = re-replication, most hits filed as activators. MCF 10A DNA re-replication, Hoechst nuclear intensity, 48 h; further: % of control where 0% means no effect; nearly all actives have a fitted effect of over 50% in size
SW480 rerep = A quantitative high throughput screen for small molecules that induce DNA re-replication in SW480 colon adenocarcinoma cells. SW480 DNA re-replication, Hoechst DNA content imaging, 48 h. Potency, µM (doses to about 46.1 µM), without a hit: at the top dose re-replication activation, most hits filed as activators. actives 1.8% (n = 340,000). AID 624297, 2012; further: % of control where 0% means no effect; nearly all actives have a fitted effect of over 55% in size
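Quantitative HTS format with DMSO vehicle controls; 48 hr drug incubation at 37 C, then 40 min Hoechst staining and scanning imager measurement at 405 nm excitation.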
Starred values were filed as active, the others as inactive; i = inactive; ? = inconclusive; . = no result given; [ ] = dose if it differs, or a comment. Most compounds without a hit are left out; they make up all but 6.8% or so of the library. Unless noted, the call rests on the fitted dose curve; in most records, active means well fitted curve in the direction sought with a large enough effect; inconclusive means small, poorly fitted or top-dose-only effect, or another doubt; inactive means no such curve, though single readings can be large; an effect the other way counts as inactive or inconclusive. Potency means the concentration at half of the fitted maximal effect.

SMILES | KB-3-1 tox | TSG101-PTAP inh | KB-V1 cytotox | PINK1 modulator | MCF10A rerep | SW480 rerep
COc1ccccc1Nc1nc(C)nc2c1oc1ccccc12 | i | -5% | ? | 6% | 18µM* | 12%
CC(=O)Nc1ccc(S(=O)(=O)O)c2cc(S(=O)(=O)O)c(N=Nc3ccc(N=Nc4ccc(S(=O)(=O)O)cc4)c4ccc(S(=O)(=O)O)cc34)c(O)c12 | ? | . | ? | 0% | . | .
COc1cccc(C2=NOC(C(=O)N3CCN(Cc4ccccc4)CC3)C2)c1OC (stereo unspecified) | i | -2% | 5.8µM* | 4% | 0% | 3%
Fc1cccc(/C=N/Nc2nncc3ccccc23)c1 | i | -2% | i | 1% | -1% | -59%
O=S(=O)(c1ccccc1)N(Cc1ccccc1)c1ccccn1 | ? | -3% | 8.2µM* | 1% | -2% | -10%
COc1cc(SC)ccc1C(=O)Nc1nc2ccccc2[nH]1 | 2.9µM* | -1% | ? | 2% | 10% | -2%
c1ccc(CSc2nnc(SCc3ccccn3)s2)nc1 | i | -4% | 16µM* | -1%[38.3 µM] | 13% | 4%
Cc1ccc(CN2CCc3nnc(C(NC(=O)c4ccoc4)C(C)C)n3CC2)cc1C (stereo unspecified) | . | . | . | 0% | . | .
C=CCOC(=O)C1=C(C)OC(N)=C(C#N)C1c1ccc(OC)c(CSc2ccccn2)c1 (stereo unspecified) | i | 2% | ? | 0% | 0% | -2%
CC12CCC(C(=O)Nc3ccccc3Cl)(C(Br)C1=O)C2(C)C (stereo unspecified) | i | -2% | 13µM* | 0% | ? | 1%
O=C(C1=C[C@H](c2csc3ccccc23)C[C@H](OCc2ccc(CO)cc2)O1)N1CCCCCCC1 | i | 1% | i | 1% | 23µM* | 1%
O=[N+]([O-])c1cccc(-c2cn3nc(-c4ccccc4)c(-c4ccccc4)nc3n2)c1 | i | -24% | i | 3% | ? | 5.8µM*
CC(CNC(=O)Cn1cnc2c(NCc3ccccc3)ncnc21)c1ccccc1 (stereo unspecified) | i | 1% | i | 3% | -1% | -2%
Cc1cccc(C)c1NC(=O)C(c1cc2ccccc2o1)N1CCC(c2ccccc2)CC1 (stereo unspecified) | ? | . | 21µM* | . | . | .
COc1ccc(S(=O)(=O)Nc2cc3c4c(oc3c3ccccc23)CC(C)(C)CC4=O)cc1 | ? | -2% | ? | 0% | -189%[0.0737 µM] | -3%
Cc1cc(C)c(C(N)=O)c(SCC(=O)c2ccc(Cl)cc2)n1 | i | -4% | i | -3% | ? | ?
CC(=O)c1cc2c(cc1NC(=O)c1cnn(-c3ccc(C)cc3)c1-n1cccc1)OCO2 | . | . | . | 2% | . | .
Cc1cccc(C(=O)Nc2nnc(S(=O)(=O)N3c4ccccc4CC3C)s2)c1 (stereo unspecified) | i | . | i | 1% | . | .
O=C(CSc1nc2c(c(=O)[nH]1)CCC2)Nc1ccccc1F | i | . | i | -1% | . | .
CCN1C(=O)C(CC(=O)Nc2cccc(C(C)=O)c2)S/C1=N\c1ccccn1 (stereo unspecified) | i | -11% | i | -1% | 4% | 17%
CCn1cc(C(=O)N2CCN(c3ccccn3)CC2)c2cc(OC)c(OC)cc2c1=O | i | -2% | 16µM* | 0% | -2% | 0%
NC(=O)c1ccccc1NC(=O)CN1CCN(Cc2ccc(Cl)cc2Cl)CC1 | ? | 2% | ? | 1% | 7% | ?
COc1ccc(-c2ccnc(-n3ncc(C(=O)NC(C)(C)CO)c3C3CC3)n2)cc1F | . | . | . | -1% | . | .
COc1ccc(NC(=O)CC2C(=O)N(CCc3ccccc3)C(=S)N2Cc2cccnc2)cc1 (stereo unspecified) | i | -12% | 15µM* | 5%[38.3 µM] | ? | ?
COc1ccccc1CCNS(=O)(=O)c1cc2c3c(c1)CCN3C(=O)CC2 | i | 0% | i | 0% | -2% | 1.5µM*
SMILES | KB-3-1 tox | TSG101-PTAP inh | KB-V1 cytotox | PINK1 modulator | MCF10A rerep | SW480 rerep
CCN(CC)c1ccc(/C=N/Nc2nc(C)cc(C)n2)cc1 | i | -1% | i | 0% | ? | 18µM*
O=C1C(c2cccc(Br)c2)N(CCc2ccccc2)C(=O)CN1C1CCCCC1 (stereo unspecified) | . | . | . | 0% | . | .
COc1cccc(NC(=O)c2ccc(CN3CCN(c4ccccc4)CC3)cc2)c1 | 8.9µM* | -3% | ? | . | ? | -2%
NC(N)=N/N=C/c1ccc(Br)cc1 | ? | -2% | ? | 0% | 18µM* | ?
CCN1CCCC1CNC(=O)C(=O)NC (stereo unspecified) | i | -1% | i | 3% | 22% | -9%
CCCCCn1c(CCCNC(=O)c2ccc(Cl)cc2)nc2ccccc21 | ? | . | ? | 4% | . | .
COc1ccc(C(=O)C2C(=O)C(=O)N(Cc3ccco3)C2c2cccs2)cc1 (stereo unspecified) | ? | . | ? | 0% | . | .
CCN(c1ccc(OC)cc1)S(=O)(=O)c1ccc2[nH]c3c(c2c1)CCCCC3 | 8.2µM* | . | 18µM* | 25µM* | . | .
Cc1cc(C)cc(NC(=O)Cn2nnc(C(=O)NCc3ccccc3Cl)c2N)c1 | i | -1% | i | 2% | 7% | 20%
CCc1ccccc1NC(=O)Cn1nnc(C(=O)NCc2cccc(OC)c2)c1N | 7.3µM* | -3% | ? | ? | 7.3µM* | ?
CC1=C(C(=O)N(C)C)CC(CC(=O)NCc2cccc3ccccc23)C(=O)N1Cc1ccc(C(C)(C)C)cc1 (stereo unspecified) | i | . | i | 2% | . | .
N#CC1=C(N)NC(SCc2ccccc2)=C(C#N)C12CCCCC2 | 23µM* | -5% | ? | 3%[38.3 µM] | 8.2µM* | ?
O=C(CCCCn1c(=O)[nH]c2ccsc2c1=O)N1CCN(c2cccc(C(F)(F)F)c2)CC1 | i | . | i | 0% | . | .
CCn1ccc2c(OCC(=O)Nc3ccccc3C(F)(F)F)cccc2c1=O | i | . | ? | 2% | . | .
S=c1[nH]nc(-c2cc(-c3ccccc3)n[nH]2)n1/N=C/c1cccc(Cl)c1 | i | -2% | i | -1% | 23µM* | ?
O=C(Nc1ccc2c(c1)OCCO2)C1CCN(S(=O)(=O)c2ccc3c(c2)OCCO3)CC1 | i | -2% | 15µM* | -5% | 7% | 1%
COc1ccc(NS(=O)(=O)c2cc(NC(=O)c3ccc(=O)[nH]c3)ccc2N2CCCC2)cc1 | 3.7µM* | -5% | i | 4% | ? | ?

Source: PubChem BioAssay
